The structures appear in SMILES notation. Values joined by “and” are separate entries in the source; they are usually repeats but may differ in a detail not shown here. Equal entries are not always repeated. Results filed as inconclusive are left out. Some structures have more than one record in an assay (separate samples or runs), and their calls can disagree. Active and inactive are the calls of the source. Unless noted, the call rests on the fitted dose curve; in most records, active means well fitted curve in the direction sought with a large enough effect in the repeat runs; inconclusive means weak or mixed curves; inactive means no such curve, though single readings can be large; an effect the other way counts as inactive or inconclusive.

Test [1] in a line: qHTS assay to identify small molecule antagonists of the progesterone receptor (PR) signaling pathway - cell viability counter screen (AID 1346798). Further: nearly all actives have a fitted effect of over 50% in size. Further: potency means the concentration at half of the fitted maximal effect. In a few lines: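 In the same plates used for the beta-lactamase readout, cell viability of compound- and R5020-treated PR-UAS-bla HEK293T cells (16 hr, 37C) was assessed by CellTiter-Glo luminescence.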
A short description of test [2]: qHTS assay to identify small molecule agonists of the progesterone receptor (PR) signaling pathway - cell viability counter screen (AID 1346799; calls by dose curve; further: nearly all actives have a fitted effect of over 45% in size; further: potency means the concentration at half of the fitted maximal effect). The procedure, abridged:
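Multiplexed viability read: CellTiter-Glo luminescence, 30 min RT, following LiveBLAzer FRET measurement on PR-UAS-bla HEK293T cells exposed to compounds 16 hr.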

A short description of test [3]: qHTS assay to identify small molecule antagonists of the TGF-beta/Smad signaling pathway - cell viability counter screen (AID 1346824). Further: nearly all actives have a fitted effect of over 50% in size. Further: potency means the concentration at half of the fitted maximal effect. The procedure, abridged:
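SBE-bla HEK 293T cells were plated overnight at 37 C, then given compounds in DMSO plus TGF-beta1 (added as 0.25 ng/mL solution) for 5 hr. After the bla read, CellTiter-Glo was added to the same wells and luminescence read after 30 min at room temperature.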

Test [4] is described as follows: qHTS assay to identify small molecule agonists of the TGF-beta/Smad signaling pathway - cell viability counter screen (AID 1346829). Further: nearly all actives have a fitted effect of over 45% in size. Further: potency means the concentration at half of the fitted maximal effect. In a few lines:
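SBE-bla HEK 293T cells plated overnight, compound exposure 5 hr at 37 C. Viability read in the same wells by CellTiter-Glo luminescence after 30 min at room temperature, following the beta-lactamase read.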

Test [5] in a line: qHTS assay to identify small molecule agonists of the TGF-beta/Smad signaling pathway (AID 1346859; active means well fitted activation curve with a large enough effect in the signal ratio in the repeat runs, not every such curve was filed as active; the % refers to the signal ratio; further: series mostly up to about 77 µM). The procedure, abridged: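 Screening used HEK 293T SBE-bla cells at 4,000/well. Test agents: 5 hr, 37 C. Detection: FRET substrate, 2 hr RT, then excitation 405 nm with emissions at 460 and 530 nm.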
The target of test [6] is Thyrotropin-releasing hormone receptor (Homo sapiens) (UniProt P34981). As to the kind of experiment: qHTS assay to identify small molecule antagonists of the thyrotropin-releasing hormone receptor (TRHR) signaling pathway (AID 1346877; active means well fitted inhibition curve with a large enough effect in the repeat runs, not every such curve was filed as active; further: potency means the concentration at half of the fitted maximal effect). The procedure, abridged: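 Screening used HEK293 cells engineered with TRHR, with a brief 5 min room-temperature compound exposure preceding addition of TRH to 1 nM. The read-out was kinetic calcium-dye fluorescence, concentration-response from 15 doses in triplicate.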

Test [7] has the same target. The test can be described thus: qHTS assay to identify small molecule agonists of the thyrotropin-releasing hormone receptor (TRHR) signaling pathway (AID 1346891; calls by dose curve; further: series mostly up to about 58 µM). In a few lines:
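Readout was intracellular calcium fluorescence in TRHR-Hek293 cells. Cells were incubated 18 h, dye-loaded 2 h at 37 °C, and treated with compound in agonist mode.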

Test [8] in a line: Human pregnane X receptor (PXR) small molecule agonists, qHTS cell viability counter screen (AID 1346977). Further: nearly all actives have a fitted effect of over 50% in size. Further: potency means the concentration at half of the fitted maximal effect. In a few lines:
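In each well, the PXR reporter HepG2 line was checked for viability: CellTiter-Fluor reagent added 23hr post-dosing, fluorescence read after 1hr incubation at 37C.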

A short description of test [9]: Caspase-3/7 induction in HepG2 cells by small molecules, qHTS assay (AID 1346978). Further: nearly all actives have a fitted effect of over 15% in size. Further: potency means the concentration at half of the fitted maximal effect. The procedure, abridged: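 Wild-type HepG2 cells (2,000/well) were settled 5 h at 37 C, 5% CO2, then exposed to compounds in DMSO for 17 h. Caspase-3/7 activity was read by luminescence 30 min after adding Caspase-Glo 3/7 reagent at room temperature.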
On the % scale 0 is the no-effect control and ±100 the full control effect.

Thyrotropin-releasing hormone receptor (Homo sapiens), sequence (P34981 whole entry, looked up): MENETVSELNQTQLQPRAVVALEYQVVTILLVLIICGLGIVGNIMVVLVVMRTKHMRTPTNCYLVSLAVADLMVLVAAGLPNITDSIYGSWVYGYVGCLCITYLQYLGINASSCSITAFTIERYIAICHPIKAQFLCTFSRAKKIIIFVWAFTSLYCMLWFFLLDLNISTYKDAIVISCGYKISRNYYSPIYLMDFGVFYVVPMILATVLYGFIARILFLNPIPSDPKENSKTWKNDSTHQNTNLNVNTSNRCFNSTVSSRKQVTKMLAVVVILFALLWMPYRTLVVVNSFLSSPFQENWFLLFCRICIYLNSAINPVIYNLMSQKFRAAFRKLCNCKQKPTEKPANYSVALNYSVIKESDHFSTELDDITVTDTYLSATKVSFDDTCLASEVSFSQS

Take `CCCCCCCCCCCCc1ccccc1O`: the Potency in [1] was 38.6 µM (active); in [2], 53.8 µM (active) and 30.6 µM (active); in test [3], 54.2 µM (active) and 54.9 µM (active); in [4], 49 µM (active); in test [8], 47.9 µM (active) and 30.6 µM (active); in test [9] it was 60.3 µM (active) and 54.5 µM (active). Moreover, the outcome in [5] was inactive. For the same compound, the Potency result in test [6] and in test [7] was “inactive” each time.

Consider `CC(C)(C)c1ccc(O)c(C(C)(C)C)c1`, for which the Potency result in test [3] and in test [8] was “inactive” in each case. The result in test [5] was inactive. Besides, in test [9], the Potency was 30.5 µM (active) and 54.5 µM (active).

With `O=C(O)c1cc(Cl)cc(Cl)c1`, the Potency entry in test [1], in test [2], in test [3], in [4], in test [6] and in [8] was “inactive” in each case. The Potency result in test [9] is “inactive”. Moreover, the compound was classed as inactive in [5].

As for `CCCCCCCCCCCCCC[P+](CCCC)(CCCC)CCCC`, the Potency in test [1] is 30.5 µM (active) and 54.5 µM (active); in test [2], 30.5 µM (active); in test [3], 10.9 µM (active) and 27.5 µM (active); in test [4], 54.9 µM (active); in [8], 6.31 µM (active) and 13.7 µM (active); in test [9], 48.6 µM (active). For the same compound, the Potency result in [6] and in [7] was “inactive” throughout.

Regarding `c1ccc2c(c1)-c1cccc3c1c-2cc1ccccc13`, the Potency entry in test [1], in [2], in [3], in test [4], in [8] and in [9] was “inactive” in each case.

Consider `CCN(CC)CCOc1ccc(/C(=C(\Cl)c2ccccc2)c2ccccc2)cc1`, for which, in test [3], the Potency entry is “inactive”. For the same compound, in test [5], the result was inactive. Further, in [8], the Potency is 39.4 µM (active) and 26.6 µM (active).

As for `CC1COc2c(N3CCN(C)CC3)c(F)cc3c(=O)c(C(=O)O)cn1c23` (stereo not drawn), the Potency entry in [1], in test [2], in [3], in [4], in test [6] and in test [7] was “inactive” throughout. Further, the Potency entry in [8] and in [9] was “inactive” throughout. For the same compound, the outcome in test [5] was inactive.

Turning to `CCCCCCC(O)CCCCCCCCCCC(=O)O` (stereo not drawn), the Potency in [2] was 48.7 µM (active) and 15.4 µM (active). In addition, the Potency result in test [3], in test [4], in [6], in test [7], in test [8] and in test [9] was “inactive” in each case.

With `CCc1ccc(C(c2ccc(CC)cc2)C(Cl)Cl)cc1`, the Potency entry in test [1], in [2], in test [3], in [4], in [6] and in test [7] was “inactive” in each case. Moreover, the Potency result in test [8] and in [9] was “inactive” in each case. Also, the compound was classed as inactive in test [5].

For `OCCOCCN1CCN(C(c2ccccc2)c2ccc(Cl)cc2)CC1` (stereo not drawn), the Potency is 33.9 µM (active) in [2]; 24 µM (active) in test [8]; 53.8 µM (active) and inactive in test [9]. Further, the Potency entry in test [3], in test [4], in [6] and in test [7] was “inactive” in each case. Also, the result in test [5] was inactive.

`CN(C)c1ccc2nc3ccc(=[N+](C)C)cc-3sc2c1`: the Potency result in test [1], in test [2], in test [3], in [4], in test [6] and in test [7] was “inactive” each time. In addition, in [5], the result was inactive. In addition, the Potency in test [8] is 1.86 µM (active) and 9.69 µM (active) and 10.6 µM (active).

Take `CNCCC(Oc1ccc(C(F)(F)F)cc1)c1ccccc1` (stereo not drawn): the Potency in [1] is 60.3 µM (active) and 29.8 µM (active); in test [2], 30.2 µM (active) and 13.3 µM (active); in [8], 24 µM (active) and 26.6 µM (active); in test [9], 26.9 µM (active). For the same compound, the Potency entry in [3], in test [4] and in test [6] was “inactive” in each case. In addition, in test [5], the compound was called inactive.

Regarding `Cc1ccc(-c2cc(C(F)(F)F)nn2-c2ccc(S(N)(=O)=O)cc2)cc1`, the Potency result in test [1], in test [3], in [4], in test [6] and in [7] was “inactive” in each case. Moreover, the Potency was 76.6 µM (active) and inactive in test [2]; 60.9 µM (active) and inactive in test [8]; 54.3 µM (active) in test [9]. Moreover, the compound was called inactive in test [5].

In the case of `CC(C)C(=O)c1c(C(C)C)nn2ccccc12`, the Potency result in test [1], in test [2], in [3], in [4], in test [6] and in [7] was “inactive” each time. Also, the Potency entry in test [8] and in test [9] was “inactive” throughout. The compound was called inactive in test [5].

Consider `CC[C@]1(O)C[C@@H]2CN(CCc3c([nH]c4ccccc34)[C@@](C(=O)OC)(c3cc4c(cc3OC)N(C)[C@H]3[C@@](O)(C(=O)OC)[C@H](OC(C)=O)[C@]5(CC)C=CCN6CC[C@]43[C@@H]65)C2)C1`, for which the Potency entry in test [3], in test [4], in test [6], in test [7] and in [9] was “inactive” throughout. Further, in [5], the result was inactive. In addition, in test [8], the Potency is 15 µM (active) and 26.6 µM (active).

On to `CC(C)CCCCCCc1ccc(O)cc1`, for which the Potency was 6.22 µM (active) in test [1]; 4.94 µM (active) and inactive in [2]; 50.1 µM (active) in [8]; 55.4 µM (active) and 68.6 µM (active) in test [9]. The Potency result in test [4], in [6] and in test [7] was “inactive” each time. In addition, the call in [5] was inactive.

For `CCCCCCCCCCCC[N+](C)(C)C`, the Potency entry in test [3], in test [4], in test [6], in test [7] and in test [9] was “inactive” each time.

Regarding `c1ccc2cc3c(ccc4ccccc43)cc2c1`, the Potency result in test [1], in test [2], in test [3], in test [4], in [8] and in [9] was “inactive” each time. Further, the compound was called inactive in test [5].

On to `O=c1n(CC2CO2)c(=O)n(CC2CO2)c(=O)n1CC1CO1` (stereo not drawn), for which the Potency entry in test [1], in test [3], in test [4], in [6] and in test [7] was “inactive” each time. Further, in [5], the result was inactive. The Potency in test [8] is 50.1 µM (active) and 54.5 µM (active); in test [9], 68.2 µM (active).

As for `CCCCC(CC)COC(=O)CC(C(=O)OCC(CC)CCCC)S(=O)(=O)O` (stereo not drawn), the Potency in test [2] was 29.5 µM (active); in test [8], 70.8 µM (active) and 61.1 µM (active). In addition, the Potency entry in test [4], in test [6] and in test [9] was “inactive” each time. For the same compound, the call in [5] was inactive.

As to `CN(C)c1ccc(C(=C2C=CC(=[N+](C)C)C=C2)c2ccccc2)cc1`, the Potency in [1] is 8.63 µM (active) and 6.68 µM (active) and 7.5 µM (active); in [2] it was 9.69 µM (active) and 7.5 µM (active) and 8.41 µM (active); in [3] it was 8.49 µM (active) [middle of 4 runs]; in test [4] it was 8.49 µM (active) [middle of 4 runs]; in [6] it was 26.9 µM (active) and inactive; in [8], 2.37 µM (active) [middle of 4 runs]. Also, the Potency in test [9] was 4.33 µM (active) and 5.31 µM (active) and 5.96 µM (active). Also, in [5], the compound was called inactive.

With `BrC1CCC(Br)C(Br)CCC(Br)C(Br)CCC1Br` (stereo not drawn), the Potency is 54.3 µM (active) and 51.7 µM (active) in test [1]; 30.5 µM (active) and 41.1 µM (active) in test [2]. The Potency result in test [3] and in [9] was “inactive” each time.

Source of the values: PubChem BioAssay (Tox21).
